In assay [1] the target is 5'-AMP-activated protein kinase catalytic subunit alpha-2 (Homo sapiens) (UniProt P54646). The conditions noted are these: at 1 µM.
Assay [2] concerns the target T1, NUAK family SNF1-like kinase 1 (Homo sapiens) (UniProt O60285).
T1 sequence (whole entry): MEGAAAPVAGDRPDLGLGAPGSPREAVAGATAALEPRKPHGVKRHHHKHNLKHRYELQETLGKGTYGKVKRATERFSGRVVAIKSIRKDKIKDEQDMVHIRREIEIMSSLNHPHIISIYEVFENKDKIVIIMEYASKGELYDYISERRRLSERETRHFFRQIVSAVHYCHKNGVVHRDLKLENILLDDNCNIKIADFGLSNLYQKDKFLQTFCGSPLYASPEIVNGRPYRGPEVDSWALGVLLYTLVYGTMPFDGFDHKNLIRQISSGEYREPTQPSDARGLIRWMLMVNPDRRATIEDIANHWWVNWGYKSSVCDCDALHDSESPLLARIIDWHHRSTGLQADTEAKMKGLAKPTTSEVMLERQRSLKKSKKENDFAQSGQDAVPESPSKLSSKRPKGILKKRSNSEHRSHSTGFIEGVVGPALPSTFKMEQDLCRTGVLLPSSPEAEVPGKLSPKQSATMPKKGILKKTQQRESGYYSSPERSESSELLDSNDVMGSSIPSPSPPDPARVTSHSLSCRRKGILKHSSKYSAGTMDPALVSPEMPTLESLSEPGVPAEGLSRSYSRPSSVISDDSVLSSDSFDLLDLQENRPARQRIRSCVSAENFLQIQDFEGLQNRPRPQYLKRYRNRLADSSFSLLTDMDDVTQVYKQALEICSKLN
The conditions noted are these: at 0.1 µM.

In assay [3] the target is T1, NUAK family SNF1-like kinase 1 (Homo sapiens). The conditions noted are these: at 1 µM.
In assay [4] the target is T2, Serine/threonine-protein kinase BRSK1 (Homo sapiens) (UniProt Q8TDC3).
T2 sequence (whole entry): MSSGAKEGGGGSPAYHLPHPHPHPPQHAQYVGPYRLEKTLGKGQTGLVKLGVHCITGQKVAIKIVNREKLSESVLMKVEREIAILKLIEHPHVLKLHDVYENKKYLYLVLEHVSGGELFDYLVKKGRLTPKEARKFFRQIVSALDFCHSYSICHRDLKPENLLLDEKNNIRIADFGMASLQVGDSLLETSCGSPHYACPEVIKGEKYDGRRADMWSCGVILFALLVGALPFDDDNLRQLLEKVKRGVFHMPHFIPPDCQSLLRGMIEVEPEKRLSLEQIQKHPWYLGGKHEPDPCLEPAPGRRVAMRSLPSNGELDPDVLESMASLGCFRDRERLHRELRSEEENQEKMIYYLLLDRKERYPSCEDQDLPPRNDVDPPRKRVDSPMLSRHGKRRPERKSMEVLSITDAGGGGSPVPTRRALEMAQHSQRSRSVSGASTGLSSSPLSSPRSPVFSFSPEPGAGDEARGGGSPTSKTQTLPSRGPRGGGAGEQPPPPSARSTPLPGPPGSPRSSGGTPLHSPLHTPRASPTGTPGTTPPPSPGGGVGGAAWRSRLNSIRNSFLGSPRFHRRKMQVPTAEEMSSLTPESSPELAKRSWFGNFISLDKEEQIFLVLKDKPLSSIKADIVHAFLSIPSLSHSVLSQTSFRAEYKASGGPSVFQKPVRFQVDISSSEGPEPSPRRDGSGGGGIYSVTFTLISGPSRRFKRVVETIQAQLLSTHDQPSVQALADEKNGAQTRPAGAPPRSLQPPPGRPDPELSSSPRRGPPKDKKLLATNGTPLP
The following applies: at 0.1 µM.

Assay [5] has as its target T2, Serine/threonine-protein kinase BRSK1 (Homo sapiens). The following applies: at 1 µM.
The target of assay [6] is T3, Serine/threonine-protein kinase BRSK2 (Homo sapiens) (UniProt Q8IWQ3).
T3 sequence (whole entry): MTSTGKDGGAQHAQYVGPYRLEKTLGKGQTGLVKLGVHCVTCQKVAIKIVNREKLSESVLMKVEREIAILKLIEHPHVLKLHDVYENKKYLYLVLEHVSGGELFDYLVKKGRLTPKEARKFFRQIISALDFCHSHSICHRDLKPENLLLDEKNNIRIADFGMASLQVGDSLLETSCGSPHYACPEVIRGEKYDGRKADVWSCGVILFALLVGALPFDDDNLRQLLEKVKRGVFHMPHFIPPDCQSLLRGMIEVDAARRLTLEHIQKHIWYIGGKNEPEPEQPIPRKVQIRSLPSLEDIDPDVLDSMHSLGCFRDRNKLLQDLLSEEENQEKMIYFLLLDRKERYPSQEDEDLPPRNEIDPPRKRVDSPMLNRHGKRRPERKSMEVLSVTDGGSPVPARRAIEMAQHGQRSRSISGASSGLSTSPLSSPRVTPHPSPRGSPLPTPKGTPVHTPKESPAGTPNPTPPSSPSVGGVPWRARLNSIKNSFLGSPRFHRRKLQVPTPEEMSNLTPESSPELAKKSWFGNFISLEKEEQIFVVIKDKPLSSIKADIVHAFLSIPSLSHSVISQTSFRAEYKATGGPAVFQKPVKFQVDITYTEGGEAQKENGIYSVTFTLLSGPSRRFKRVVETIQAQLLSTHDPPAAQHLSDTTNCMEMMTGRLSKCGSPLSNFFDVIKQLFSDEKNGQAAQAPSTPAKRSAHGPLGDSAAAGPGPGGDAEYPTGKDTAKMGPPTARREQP
The conditions noted are these: at 0.1 µM.

The target of assay [7] is T3, Serine/threonine-protein kinase BRSK2 (Homo sapiens). The conditions noted are these: at 1 µM.
The target in assay [8] is Calcium/calmodulin-dependent protein kinase type 1D (Homo sapiens) (UniProt Q8IU85). The conditions noted are these: at 0.1 µM.
Assay [9] shares this target. The conditions noted are these: at 1 µM.
Assay [10] addresses Calcium/calmodulin-dependent protein kinase type II subunit alpha (Homo sapiens) (UniProt Q9UQM7). The following applies: at 0.1 µM.
Assay [11] shares this target. The conditions noted are these: at 1 µM.
For assay [12], the target named is Calcium/calmodulin-dependent protein kinase type II subunit delta (Homo sapiens) (UniProt Q13557). The following applies: at 0.1 µM.
For assay [13] the target is unchanged. The following applies: at 1 µM.
Assay [14] addresses T4, Calcium/calmodulin-dependent protein kinase type IV (Homo sapiens) (UniProt Q16566).
T4 sequence (whole entry): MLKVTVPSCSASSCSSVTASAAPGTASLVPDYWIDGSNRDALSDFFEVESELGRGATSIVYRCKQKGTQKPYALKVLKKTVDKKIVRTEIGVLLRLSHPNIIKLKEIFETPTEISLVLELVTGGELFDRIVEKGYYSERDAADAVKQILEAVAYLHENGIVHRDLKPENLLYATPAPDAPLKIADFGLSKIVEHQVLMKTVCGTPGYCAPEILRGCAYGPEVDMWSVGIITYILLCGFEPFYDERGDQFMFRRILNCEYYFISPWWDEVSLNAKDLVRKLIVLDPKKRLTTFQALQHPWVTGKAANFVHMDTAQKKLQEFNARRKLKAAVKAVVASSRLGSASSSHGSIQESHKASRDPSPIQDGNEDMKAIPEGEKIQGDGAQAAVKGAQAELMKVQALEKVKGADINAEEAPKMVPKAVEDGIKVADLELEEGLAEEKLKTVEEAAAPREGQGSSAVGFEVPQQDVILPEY
The following applies: at 0.1 µM.

Assay [15] deals with T4, Calcium/calmodulin-dependent protein kinase type IV (Homo sapiens). The conditions noted are these: at 1 µM.
Assay [16] addresses T5, Serine/threonine-protein kinase Chk1 (Homo sapiens) (UniProt O14757).
T5 sequence (whole entry): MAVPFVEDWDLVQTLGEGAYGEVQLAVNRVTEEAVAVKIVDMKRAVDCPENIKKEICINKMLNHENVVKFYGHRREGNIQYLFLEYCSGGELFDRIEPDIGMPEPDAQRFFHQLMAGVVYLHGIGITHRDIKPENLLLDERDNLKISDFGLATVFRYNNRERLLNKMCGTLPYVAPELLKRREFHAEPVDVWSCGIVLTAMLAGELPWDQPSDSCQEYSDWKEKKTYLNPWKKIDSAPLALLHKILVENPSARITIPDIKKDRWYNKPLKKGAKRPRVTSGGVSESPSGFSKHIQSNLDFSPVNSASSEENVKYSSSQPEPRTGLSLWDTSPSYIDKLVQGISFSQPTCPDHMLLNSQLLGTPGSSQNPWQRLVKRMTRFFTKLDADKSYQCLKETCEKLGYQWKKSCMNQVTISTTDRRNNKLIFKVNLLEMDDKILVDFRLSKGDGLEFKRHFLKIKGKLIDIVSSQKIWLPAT
The following applies: at 0.1 µM.

Assay [17] concerns the target T5, Serine/threonine-protein kinase Chk1 (Homo sapiens). The following applies: at 1 µM.
Assay [18] addresses Serine/threonine-protein kinase Chk2 (Homo sapiens) (UniProt O96017). The following applies: at 0.1 µM.
For assay [19] the target is unchanged. The following applies: at 1 µM.
The target in assay [20] is Death-associated protein kinase 1 (Homo sapiens) (UniProt P53355). The following applies: at 0.1 µM.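 Note: reported figure is the mean inhibition of DAPK1.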
Chain of Death-associated protein kinase 1 (Homo sapiens) (P53355 whole entry, looked up): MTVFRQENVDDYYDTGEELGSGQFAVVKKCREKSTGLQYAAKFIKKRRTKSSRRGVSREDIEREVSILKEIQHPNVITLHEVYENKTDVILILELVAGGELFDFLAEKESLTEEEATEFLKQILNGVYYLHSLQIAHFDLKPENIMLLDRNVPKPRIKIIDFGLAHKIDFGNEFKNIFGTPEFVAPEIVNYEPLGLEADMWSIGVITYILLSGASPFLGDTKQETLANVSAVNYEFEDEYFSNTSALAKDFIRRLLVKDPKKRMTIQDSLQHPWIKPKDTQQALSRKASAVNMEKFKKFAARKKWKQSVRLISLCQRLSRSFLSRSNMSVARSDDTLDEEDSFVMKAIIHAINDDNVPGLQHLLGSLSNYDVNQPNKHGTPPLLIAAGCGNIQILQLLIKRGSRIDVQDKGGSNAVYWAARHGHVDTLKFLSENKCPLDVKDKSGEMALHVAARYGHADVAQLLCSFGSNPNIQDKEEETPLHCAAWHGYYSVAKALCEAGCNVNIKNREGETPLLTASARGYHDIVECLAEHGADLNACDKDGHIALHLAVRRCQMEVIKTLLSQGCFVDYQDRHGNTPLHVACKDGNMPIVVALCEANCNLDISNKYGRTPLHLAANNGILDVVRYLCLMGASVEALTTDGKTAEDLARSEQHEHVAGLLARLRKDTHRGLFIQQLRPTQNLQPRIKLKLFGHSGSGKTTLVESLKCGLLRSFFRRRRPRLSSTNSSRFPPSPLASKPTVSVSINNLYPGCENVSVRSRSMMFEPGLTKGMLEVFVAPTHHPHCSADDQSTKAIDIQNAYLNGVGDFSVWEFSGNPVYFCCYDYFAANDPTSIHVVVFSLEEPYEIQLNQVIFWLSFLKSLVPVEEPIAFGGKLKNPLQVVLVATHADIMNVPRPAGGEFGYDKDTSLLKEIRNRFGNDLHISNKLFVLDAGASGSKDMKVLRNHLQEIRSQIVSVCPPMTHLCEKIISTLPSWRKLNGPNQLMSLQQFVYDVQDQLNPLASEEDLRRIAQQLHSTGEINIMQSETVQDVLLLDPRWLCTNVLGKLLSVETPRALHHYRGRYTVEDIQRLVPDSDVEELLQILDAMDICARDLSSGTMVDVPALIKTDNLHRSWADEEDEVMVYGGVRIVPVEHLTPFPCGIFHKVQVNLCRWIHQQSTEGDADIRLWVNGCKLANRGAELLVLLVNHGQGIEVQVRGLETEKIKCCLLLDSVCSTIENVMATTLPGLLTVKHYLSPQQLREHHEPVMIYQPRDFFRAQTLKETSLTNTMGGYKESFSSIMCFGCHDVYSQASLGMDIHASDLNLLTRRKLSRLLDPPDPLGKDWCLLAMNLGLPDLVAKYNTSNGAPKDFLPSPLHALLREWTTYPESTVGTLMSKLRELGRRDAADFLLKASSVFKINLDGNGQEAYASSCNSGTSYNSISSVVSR

Chain of Calcium/calmodulin-dependent protein kinase type II subunit alpha (Homo sapiens) (Q9UQM7 whole entry): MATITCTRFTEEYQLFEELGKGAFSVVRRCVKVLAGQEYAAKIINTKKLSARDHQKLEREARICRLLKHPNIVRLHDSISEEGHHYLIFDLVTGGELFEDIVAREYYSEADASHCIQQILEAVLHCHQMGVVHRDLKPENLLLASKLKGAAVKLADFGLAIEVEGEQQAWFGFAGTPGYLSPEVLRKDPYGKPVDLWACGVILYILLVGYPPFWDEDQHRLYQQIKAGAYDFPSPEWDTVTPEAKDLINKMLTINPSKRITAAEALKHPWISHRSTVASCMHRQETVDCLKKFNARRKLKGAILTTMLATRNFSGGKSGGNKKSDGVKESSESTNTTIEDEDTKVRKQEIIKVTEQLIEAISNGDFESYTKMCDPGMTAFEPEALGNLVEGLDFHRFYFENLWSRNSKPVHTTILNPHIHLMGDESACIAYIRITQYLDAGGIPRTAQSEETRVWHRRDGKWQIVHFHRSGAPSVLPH
Chain of Calcium/calmodulin-dependent protein kinase type 1D (Homo sapiens) (Q8IU85 whole entry, looked up): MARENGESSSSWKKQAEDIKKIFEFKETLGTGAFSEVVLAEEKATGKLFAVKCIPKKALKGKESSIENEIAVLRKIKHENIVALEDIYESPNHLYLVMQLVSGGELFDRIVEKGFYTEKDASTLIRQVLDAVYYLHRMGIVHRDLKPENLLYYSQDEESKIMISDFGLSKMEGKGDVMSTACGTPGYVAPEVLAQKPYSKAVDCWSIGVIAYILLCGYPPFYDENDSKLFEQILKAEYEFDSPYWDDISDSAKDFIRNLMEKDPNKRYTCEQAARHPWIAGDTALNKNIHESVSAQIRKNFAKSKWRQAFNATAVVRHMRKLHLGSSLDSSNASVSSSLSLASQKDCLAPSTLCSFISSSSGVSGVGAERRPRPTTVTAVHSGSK
Chain of 5'-AMP-activated protein kinase catalytic subunit alpha-2 (Homo sapiens) (P54646 whole entry, looked up): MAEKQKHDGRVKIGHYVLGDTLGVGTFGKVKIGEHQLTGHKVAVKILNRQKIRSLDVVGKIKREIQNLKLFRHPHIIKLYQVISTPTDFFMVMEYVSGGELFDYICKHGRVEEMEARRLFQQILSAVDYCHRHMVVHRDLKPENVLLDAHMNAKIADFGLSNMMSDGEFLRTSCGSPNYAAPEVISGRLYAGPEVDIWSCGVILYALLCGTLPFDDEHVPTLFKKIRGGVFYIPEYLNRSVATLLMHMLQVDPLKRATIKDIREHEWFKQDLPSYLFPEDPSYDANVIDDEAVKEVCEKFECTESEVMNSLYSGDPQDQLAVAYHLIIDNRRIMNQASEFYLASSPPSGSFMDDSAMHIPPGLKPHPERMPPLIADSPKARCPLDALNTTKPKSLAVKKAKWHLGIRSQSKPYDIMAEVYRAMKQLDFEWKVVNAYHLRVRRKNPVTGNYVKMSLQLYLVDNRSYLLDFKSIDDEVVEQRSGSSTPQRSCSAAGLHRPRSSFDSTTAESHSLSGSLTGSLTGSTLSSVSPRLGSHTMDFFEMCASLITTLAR
Chain of Calcium/calmodulin-dependent protein kinase type II subunit delta (Homo sapiens) (Q13557 whole entry): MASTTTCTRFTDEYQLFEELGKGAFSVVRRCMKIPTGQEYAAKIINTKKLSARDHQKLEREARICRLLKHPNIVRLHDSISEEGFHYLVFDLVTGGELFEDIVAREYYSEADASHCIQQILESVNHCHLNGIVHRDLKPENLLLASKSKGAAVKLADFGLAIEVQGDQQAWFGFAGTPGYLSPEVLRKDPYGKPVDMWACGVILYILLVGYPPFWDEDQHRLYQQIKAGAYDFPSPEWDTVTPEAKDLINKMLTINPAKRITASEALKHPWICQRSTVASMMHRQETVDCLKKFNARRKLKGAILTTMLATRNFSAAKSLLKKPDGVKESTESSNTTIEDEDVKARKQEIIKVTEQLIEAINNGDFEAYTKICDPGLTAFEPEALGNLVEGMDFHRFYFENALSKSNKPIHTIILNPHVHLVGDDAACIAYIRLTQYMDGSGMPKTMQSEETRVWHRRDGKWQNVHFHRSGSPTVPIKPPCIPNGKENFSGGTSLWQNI
Chain of Serine/threonine-protein kinase Chk2 (Homo sapiens) (O96017 whole entry): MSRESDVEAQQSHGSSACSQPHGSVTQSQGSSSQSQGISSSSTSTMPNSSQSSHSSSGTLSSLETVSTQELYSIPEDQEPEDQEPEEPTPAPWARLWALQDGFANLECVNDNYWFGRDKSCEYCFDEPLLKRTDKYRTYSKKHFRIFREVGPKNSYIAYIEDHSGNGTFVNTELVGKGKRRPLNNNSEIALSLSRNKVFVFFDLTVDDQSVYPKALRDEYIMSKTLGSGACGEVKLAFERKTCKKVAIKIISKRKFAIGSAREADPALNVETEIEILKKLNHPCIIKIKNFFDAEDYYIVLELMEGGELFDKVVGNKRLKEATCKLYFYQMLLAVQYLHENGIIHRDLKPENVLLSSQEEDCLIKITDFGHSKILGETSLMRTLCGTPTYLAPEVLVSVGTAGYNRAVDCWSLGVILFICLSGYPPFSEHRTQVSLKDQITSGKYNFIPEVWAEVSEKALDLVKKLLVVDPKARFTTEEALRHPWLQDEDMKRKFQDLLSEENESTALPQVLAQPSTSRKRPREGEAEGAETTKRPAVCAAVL

As usually defined, the inhibition is the drop in the measured response relative to a control, in per cent. Consider `CC(C)(CO)CNC(=O)c1ccc2c(c1)/C(=N/Nc1ccc(S(N)(=O)=O)cc1)C(=O)N2`, for which the inhibition in [1] was 33.7%; in assay [2], 19.7%; in assay [3], 58.6%; in assay [4], 6.46%; in assay [5], 37.7%; in assay [6], 11.6%. In addition, the inhibition in assay [7] was 52.2%; in [8] it was 0.39%; in assay [9], 1.92%; in assay [10] it was -0.2%; in assay [11], 4.28%; in assay [12], 0.61%. For the same molecule, the inhibition in [13] was 12.2%; in assay [14], 0.55%; in [15], -0.51%; in assay [16], 0.39%; in [17], -3.69%; in [18], -0.89%. Further, the inhibition was 5.93% in assay [19] and -0.17% in [20].
For `CNC(=O)c1cncc(/C=C/c2ccccc2Cl)c1`, the inhibition was -0.38% in assay [1]; 4.61% in [2]; 4.26% in [3]; 0.56% in assay [4]; 8.62% in assay [5]; 0.31% in [6]. For the same molecule, the inhibition was 8.91% in assay [7]; 0.88% in [8]; -1.08% in assay [9]; 1.53% in [10]; 1.63% in [11]; -0.13% in assay [12]. Further, the inhibition in assay [13] is -0.98%; in assay [14] it was -3.66%; in [15], -4.17%; in assay [16], 1.43%; in [17] it was 3.35%; in assay [18], -0.6%. Besides, the inhibition was 1.77% in assay [19] and 2.15% in assay [20].
`CS(=O)(=O)CCNCc1ccc(-c2ccc3ncnc(Nc4ccc(OCc5ccccc5)c(C(F)(F)F)c4)c3c2)o1`: the inhibition is 3.87% in [1]; -0.55% in assay [2]; -0.02% in [3]; 0.14% in assay [4]; 4.02% in [5]; 3.18% in assay [6]. For the same molecule, the inhibition was 4.31% in [7]; 0.11% in [8]; 4.44% in assay [9]; 2.86% in [10]; -1.78% in [11]; 1.83% in [12]. Besides, the inhibition in [13] is 1.77%; in [14], -0.46%; in assay [15], -1.2%; in assay [16], 8.46%; in [17] it was 10.8%; in [18], 7.47%. Besides, the inhibition in [19] was 7.84%; in [20] it was 12.8%.
Turning to `CCNC(=O)O[C@H]1CN[C@H](C#Cc2cc3ncnc(Nc4ccc(OCc5cccc(F)c5)c(Cl)c4)c3s2)C1`, the inhibition is 4.45% in assay [1]; 1.68% in assay [2]; 6.34% in [3]; 0.67% in assay [4]; 2.32% in assay [5]; 2.25% in assay [6]. Besides, the inhibition in assay [7] was found to be 1.26%; in [8], 1.21%; in assay [9] it was 2.24%; in assay [10], 3.45%; in [11] it was 3.02%; in [12], 3.6%. Also, the inhibition in assay [13] worked out at 4.34%; in assay [14], 2.5%; in [15], 2.5%; in [16], 3.99%; in assay [17], 2.84%; in assay [18], 2.23%. For the same molecule, the inhibition in assay [19] is 2.55%; in [20], 3.17%.

The values above are taken from ChEMBL document CHEMBL1961873, “Compounds: GSK PKIS; Assays: Nanosyn kinase panel” (2012).
